We go through seven molecules from PubChem BioAssay AID651551 (Sanford-Burnham Center for Chemical Genomics, 2012).

This assay is described as follows: GAPDH versus PEG-3 reporter suppression – cell-based, luminescence, counter-screen for PEG-3 promoter inhibitor project, SAR follow-up (AID 651551). The note with it: HeLa PEG-Prom / GAPDH luciferase reporter, 6 or 24 h, run 2, 24 h; at 99 µM (top of the series).
Take `COc1ccc(-n2nc(C(=O)NCC(=O)Nc3cccc(OC)c3)c3ccccc3c2=O)cc1`: the inhibition % (higher = more inhibition) is 27.5%.
Consider `O=C(Nc1nc2ccccc2s1)c1nn(-c2ccccc2)c(=O)c2ccccc12`, for which the inhibition % (higher = more inhibition) was found to be 60.8%.
Turning to `CCCn1nc(C(=O)Nc2nc3ccccc3s2)c2ccccc2c1=O`, the inhibition % (higher = more inhibition) worked out at 44.3%.
Regarding `CCCn1nc(C(=O)Nc2nc(-c3ccccn3)cs2)c2ccccc2c1=O`, the inhibition % (higher = more inhibition) turned out to be 71.7%.
As to `Cc1cc(NC(=O)c2ccccc2)n(-c2nc3ccccc3[nH]2)n1`, the inhibition % (higher = more inhibition) was -1.45%.
As for `CCn1nc(C(=O)Nc2nc(-c3ccccn3)cs2)c2ccccc2c1=O`, the inhibition % (higher = more inhibition) was found to be 53.9%.
For `COCCCNC(=O)c1ccc(Cn2c(=O)c3ccccc3n(Cc3ccccc3C#N)c2=O)cc1`, the inhibition % (higher = more inhibition) was 78%.
